This is an account of results in PubChem BioAssay AID1745847 (National Center for Advancing Translational Sciences (NCATS), 2022).

Each structure is given as a SMILES string. The campaign covered roughly 2,100 compounds. About 670 (32%) were called active. Inconclusive results (about 50%) are left out. Calls follow the shape of the dose curve; as a rule, active = well fitted inhibition curve with a large enough effect; inconclusive = small, poorly fitted or top-dose-only effect; inactive = no such curve, though single readings can be large or run the other way. Some of the results follow.
% is scaled to controls: 0 for no effect and ±100 for the full control effect; potency is read from the fitted curve at half-maximal effect.

The test can be described thus: CMV-Luciferase Counterscreen for Inhibitors of ATXN expression. Also: nearly all actives have a fitted effect of over 55% in size. Particulars: HEK-293 CMV-luciferase reporter, luminescence, 24 h; series mostly up to 57.5 µM. From the text: PI: Daniel Scoles Ph.D. University of Utah School of Medicine, Salt Lake City, Utah MLPCN Grant: NS073009 Spinocerebellar ataxia type 2 (SCA2) is a multisystem neurodegenerative disease caused by a dominantly acting mutation leading to expansion of a polyQ domain in the ataxin-2 protein (ATXN2). SCA2 patients develop progressive ataxia and later lose function in other neuronal systems. Prominent parkinsonian signs develop in some patients. Like many neurodegenerative disorders, no symptomatic or disease-modifying treatments are known. The primary objective of the proposed research is to identify compounds inhibiting ATXN2 expression and to test them for efficacy in SCA2 mouse models. We have developed a cell-based assay paired with an in vivo mouse model using identical luciferase expression constructs. This approach takes advantage of an ATXN2-luciferase transgene, with the luciferase gene flanked by the upstream and downstream portions of the ATXN2 gene. Here we describe a 5-7 dose quantitative high thoroughput screen (qHTS) for compounds lowering ATXN2 expression. We screened the NIH Molecular Libraries Small Molecule Repository (MLSMR) and NCGC's mechanistically annotated (MIPE) and drug repurposing (NPC) collections of compounds for lowering expression of an ATXN2-luciferase reporter in HEK-293 cells. The assay is a multiplexed cell viability assay to ensure target reduction in the absence of cytotoxicity. Secondary qHTS assays included a CMV-luciferase reporter expressed in HEK-293 cells as well as a biochemical assay using recombinant luciferase to detect inhibitors of the reporter enzyme. Compounds that inhibit ATXN2 expression but is not cytotoxic were selected for confirmatory and secondary screens.
PROTOCOL TABLE (as described by Inglese J, Shamu CE and Guy RK. 2007) SEQUENCE No. (e.g., 1, 2, 3, etc.); PARAMETER (e.g., Cells, Incubation, Reagent, etc.); VALUE; DESCRIPTION. 1; Cells; 4 uL; white, solid bottom, 1536-well Greiner assay plate. 2; Incubation; 2 hr; 37 degree C in 5% humidified CO2. 3; Compounds; 23 nL; Kalypsis pintool (Wako USA) equipped with a 1536-well pin head. 4; Incubation; 24 hr; 37 degree C in 5% humidfified CO2. 5; Reagent; 1 uL; Gly-Phe-7-Amino-4-trifluoromethylcoumarin. 6; Incubation; 30 min; 37 degree C in 5% humidfified CO2. 7; Detection; Fluorescence; Viewlux plate reader (PerkinElmer). 8; Reagent; 3 uL; SteadyGlo luciferase solution (Promega). 9; Incubation; 5 min; room temperature. 10; Detection; Luminescence; ViewLux plate reader (PerkinElmer). NOTES (numbers refer to Sequence numbers above) 1. HEK-293 cells expressing CMV-luciferase reporter (designated as SC cells) were suspended in phenol-red free DMEM and dispensed in assay plates using a Multidrop Combi dispenser (Thermo Fisher Scientific). 2. Assay plates were incubated. Evaporation was prevented by covering assay plates with metal lids containing holes to allow gas diffusion. 3. Compounds were added in a dose response manner with the final concentrations of 57, 11.4, 2.28, 0.46, 0.091, 0.018, 0.0037 uM. Vehicle-only plates, with DMSO being pin-transferred to columns 5-48, were inserted uniformly at the beginning and the end of each library to monitor and record any shifts in assay performance. 5. 125 uM Gly-Phe-7-Amino-4-trifluoromethylcoumarin (MP Biomedicals) working concentration was used at a final concentration of 25 uM. 7. To assess cell viability; the assay plates were read using the ViewLux high-throughput CCD imager (PerkinElmer), wherein single end-point fluorescence measurement was acquired (excitation 405/10; emission 540/25 nm). 8. Detection reagent SteadyGlo Luciferase (Promega) was added to the assay plate. 10. Luminescence is then measured on the ViewLux imager equipped with a clear emission filter using a 2 sec exposure. […]
On the technique in general: The purpose of a counterscreen is to sort out artefacts and off-target activity.
In the case of `O=C1Nc2c(Br)cc(Br)c3cccc1c23`, the Potency entry is “inactive”.
In the case of `Cc1cc(N2CCN(C)CC2)ccc1NC(=O)c1ccc(-c2ccc(Cl)cc2)o1`, the Potency result is “inactive”.
Regarding `Cc1ccnc(NC(=S)N2CCN(c3cccc(C(F)(F)F)c3)CC2)c1`, the Potency entry is “inactive”.
Still for that read-out and setting: the value for `O=C(O)CSc1cc(NS(=O)(=O)c2ccc(Cl)cc2)c2ccccc2c1O` was 28.2 µM (active); that for `COc1ccccc1NC(=S)NC(=O)c1ccc(Cn2cc(Br)cn2)cc1` was “inactive”.
As for `O=C(c1ccoc1)N1CCN(c2cc(-c3cccnc3)nc3cc(-c4cccc(Cl)c4)nn23)CC1`, the Potency was 28.2 µM (active).
Still for that read-out and setting: the value for `COc1ccc(NC(=S)N(CCCN2CCOCC2)Cc2cn(C)c3ccccc23)cc1` was “inactive”; that for `Cc1ccc(/C=C2/SC(=S)N(CCCC(=O)Nc3cc([N+](=O)[O-])ccc3O)C2=O)cc1` was 28.2 µM (active); that for `CC(=NNC(=O)c1ccncc1)c1ccc(O)cc1O` was 11.2 µM (active).
On to `O=C(c1ccc2c(c1)OCO2)N(Cc1cccs1)C1(C(=O)NC2CCCCC2)CCCCC1`, for which the Potency is 28.2 µM (active).
Regarding `O=C(c1ccoc1)N1CCN(c2cc(-c3ccccc3)nc3cc(-c4ccccc4)nn23)CC1`, the Potency was 10 µM (active).
Take `COc1ccc(C(CCNC(C)c2ccccc2)c2ccc(F)cc2)cc1` (stereo not given): the Potency result was “inactive”.
As to `CC(C)(C)c1ccc(C(=O)N2CCCCCC2=O)cc1`, the Potency was 5.01 µM (active).
For `CC1(S(=O)(=O)O)CC(=O)c2ccccc2C1=O` (stereo not given), the Potency was 28.2 µM (active).
The same measure, in the same setting: as for `C=CCn1c(COc2ccccc2)nnc1SC(C)C(=O)N/N=C/c1cc(Cl)ccc1O` (stereo not given), the figure is 10 µM (active); as for `CCc1cc[n+](C2=C([O-])c3ccccc3C(=O)/C2=N\S(=O)(=O)c2cccs2)cc1`, 20 µM (active); as for `COc1ccccc1C(=O)Nc1nc(-c2ccc(S(=O)(=O)N3CCOCC3)cc2)cs1`, 1.58 µM (active).
Consider `Cc1ccc(Nc2c(-c3ccccn3)nc3cccc(C)n23)cc1`, for which the Potency was 3.55 µM (active).
Consider `COc1cccc2c1C1COC3C4CC(C(=O)O)C(C(C2)N13)N4C` (stereo not given), for which the Potency was 12.6 µM (active).
On to `CCC1=C(OC(=O)N(CC)CC)N2C(=O)OC(=NCCc3c[nH]c4ccccc34)[C@]2(Cc2ccccc2)[C@H]2C1=CC[C@H]1C(=O)N(c3ccccc3)C(=O)[C@H]12`, for which the Potency entry is “inactive”.
In the case of `CCc1ccc(CNC(=O)c2cc3c(C)nc4ccccc4c3o2)cc1`, the Potency is 10 µM (active).
Consider `COc1ccc(NC(=O)N2CCN(c3nc(-c4cccc(OC)c4)cs3)CC2)cc1`, for which the Potency is 3.55 µM (active).
As to `Cc1ccccc1NC(=O)Nc1nc(C(N)C2CCCCC2)cs1` (stereo not given), the Potency entry is “inactive”.
On to `COc1ccc(CC(N)c2csc(NC(=O)c3cc(C(C)(C)C)nn3Cc3ccccc3)n2)cc1` (stereo not given), for which the activity change, negative = inhibition is -13.8% [at 11.4 µM] (inactive).
For `Cc1ccc2c(c1)-c1c(cnn1CC(=O)N1CCCN(Cc3ccccc3F)C1)CO2`, the activity change, negative = inhibition was -25.8% [at 11.4 µM] (inactive).
